Rows were chosen to be rich in hits. Some 2.4% of all compounds tested hit in one or more screens of this group.
D2 ag-1 – D2 dopamine receptor (human) agonism; AID 485358; activation, % at 2 µM; P14416; actives 0.53% (n = 340,000); HEK293 T-REx D2 cells, calcium flux agonist mode;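 active = activation over 3 SD above normal in the single-dose calcium agonist read, cut at about 30% in these data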
Target sequence (P14416 whole entry, looked up): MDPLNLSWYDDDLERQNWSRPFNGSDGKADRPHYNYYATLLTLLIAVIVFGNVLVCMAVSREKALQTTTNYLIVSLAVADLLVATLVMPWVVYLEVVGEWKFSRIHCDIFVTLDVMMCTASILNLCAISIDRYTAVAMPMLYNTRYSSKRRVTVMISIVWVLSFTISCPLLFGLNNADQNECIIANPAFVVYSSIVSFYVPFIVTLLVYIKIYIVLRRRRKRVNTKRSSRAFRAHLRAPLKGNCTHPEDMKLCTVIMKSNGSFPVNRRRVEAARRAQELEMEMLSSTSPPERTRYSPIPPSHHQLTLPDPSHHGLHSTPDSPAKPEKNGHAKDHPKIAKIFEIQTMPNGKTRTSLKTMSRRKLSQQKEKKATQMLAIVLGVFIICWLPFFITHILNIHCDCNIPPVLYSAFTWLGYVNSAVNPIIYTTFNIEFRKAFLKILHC
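Agonism is scored from calcium flux in a force-coupled, inducible HEK293 cell line expressing D2, read kinetically for 180 s after compound addition against dopamine controls.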
D2 PAM-1 – positive allosteric modulators of human D2 dopamine receptor. P14416. DiscoveRx D2 beta-arrestin cells, luminescence, 90 min; 100% = 57 uM dopamine signal. potentiation, % (no concentration beside the values). actives 0.23% (n = 360,000). AID 624464; in the data active = potentiation above about 50%; inconclusive = mostly about 30% to 49%
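PathHunter beta-arrestin assay in DiscoveRx D2 cells. Compounds were added with an EC20 of dopamine (50 nM final) for 90 min at 37 deg C. Luminescence was read 1 h after detection reagent, with 57 uM dopamine as the EC100 control.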
D2 PAM-2 – positively modulates the human D2 dopamine receptor allosterically | HEK293 T-REx D2, calcium flux, EC20 dopamine potentiation | potentiation, % at 10 µM | actives 0.34% (n = 340,000) | P14416;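 active = potentiation over 3 SD above the plate norm, cut at about 30% in these data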
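Using a no-wash calcium dye in inducible, force-coupled HEK293 Trex cells expressing D2, we tracked fluorescence each second for 180 s after compound, then for 180 s after EC20 dopamine to detect augmented signalling.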
D2 ag-2 – human D2 receptor agonism in beta-arrestin assay; P14416; DiscoveRx PathHunter D2 beta-arrestin, luminescence, 90 min; 100% = 57 uM dopamine signal; activation, % (test concentration not listed); actives 0.084% (n = 360,000); in the data active = activation above about 40%; inconclusive = between about 15% and that limit
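Agonist mode: compounds alone added to overnight-plated D2 PathHunter cells for 90 min at 37 C, with 57 uM final dopamine (EC100) defining full response. Beta-arrestin recruitment detected by chemiluminescent reagent, read after 1 h at ambient temperature.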
D2 antagonist – antagonizes the human D2 dopamine receptor; HEK293 TREx D2 cells, calcium flux, dopamine EC80; inhibition, % at 10 µM; actives 2% (n = 340,000); AID 485344; in the data active = inhibition above about 30%; inactive = below that, where a call was filed
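Calcium mobilization kinetics were recorded at 1 s intervals in tetracycline-induced HEK293 T-REx D2 cells, first for 180 s after compound addition and then 180 s after EC80 dopamine.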
A number is an active result; n = inactive; u = inconclusive; x = not tested or not shown.

SMILES | D2 ag-1 | D2 PAM-1 | D2 PAM-2 | D2 ag-2 | D2 antagonist
CCOC(=O)CC1C(=O)NCCN1c1nc2ccc(C)cn2c(=O)c1/C=C1\SC(=S)N(CC(C)C)C1=O (stereo unspecified) | 104 | n | n | n | n
CCCn1c(SCC(=O)NCCc2ccccc2)nnc1-c1cccnc1 | x | n | x | n | x
COc1ccc(-c2nnc(SCC(=O)Nc3cc(C)on3)o2)cc1 | n | n | n | n | 36
CCC(=O)N1CCc2cc(S(=O)(=O)NC(Cc3ccccc3)C(=O)Nc3ccc(Cl)cc3)ccc21 (stereo unspecified) | n | x | n | x | x
CCCn1c(SCC(=O)NNC(=O)c2ccccc2)nnc1-c1cccnc1 | n | n | n | n | 32
COc1ccc(N(CC(=O)NCCc2ccc(OC)c(OC)c2)S(=O)(=O)c2c(C)noc2C)cc1 | n | n | n | 63.7 | n
Cc1ccc2nc(N3CCN(c4cccc(C(F)(F)F)c4)CC3)c3nnnn3c2c1 | n | x | n | x | x
CCCc1cc(=O)oc2cc(C)c3c(-c4ccccc4)coc3c12 | n | x | n | x | x
N/C(=N\OS(=O)(=O)c1ccccc1)c1ccncc1 | n | 96 | n | u | n
CCC(Sc1nc(-c2ccccc2)[nH]c1S(=O)(=O)c1ccc(C)cc1)C(=O)O (stereo unspecified) | n | x | n | x | x
Cc1cccc(N2CCN(C(=O)COc3ccc4c(C)cc(=O)oc4c3C)CC2)c1C | n | n | 39 | n | n
COc1cc(C2CC(=O)n3c(nc4ccccc43)S2)cc(OC)c1OC (stereo unspecified) | n | x | 30 | x | n
O=C(CSc1nnc(COc2ccc(F)cc2)o1)N1CCCCC1 | n | n | n | n | 97
O=C(/C=C/c1ccc(S(=O)(=O)N2CCOCC2)cc1)N1CCN(c2ccc(F)cc2)CC1 | n | n | n | n | n
CCOC(=O)c1sc(NC(=O)CSc2n[nH]c(-c3ccccc3)n2)c(C#N)c1C | n | n | n | n | 39
Cc1nc2c(C(=O)NCc3ccccc3Cl)cnn2c(C)c1Cc1c(F)cccc1Cl | n | x | n | x | x
S=C(NCCc1ccccc1)NC1CC2CCC(C1)N2Cc1ccccc1 (stereo unspecified) | n | n | n | n | 62.7
O=C(Nc1nc2c(F)cccc2s1)c1ccc([N+](=O)[O-])o1 | n | n | n | n | 33
O=C(N[C@H](CO)[C@H](O)c1ccc([N+](=O)[O-])cc1)C(Cl)Cl | x | n | x | n | x
CCOP(=O)(OCC)C(Nc1cccc(C(F)(F)F)c1)c1ccc(C)cc1 (stereo unspecified) | 37 | n | n | n | n
COCCN1CSC(=S)N(Cc2ccco2)C1 | n | n | n | n | n
Oc1ccccc1N1CCN(CC(O)COC2CCCc3ccccc32)CC1 (stereo unspecified) | n | n | n | n | 40.1
CCN(CC)CCOC(=O)c1ccc(NC(=O)CCCN2C(=O)/C(=C/c3cccs3)SC2=S)cc1 | n | n | n | n | 49
Cc1ccc(C)c2[nH]c(=O)c(CN(CC3CCCO3)C(=S)NCc3ccco3)cc12 (stereo unspecified) | n | n | n | n | n
COc1ccc(C(CNC(=O)COc2ccc(F)cc2Br)N2CCCC2)cc1 (stereo unspecified) | n | n | 42 | n | n
SMILES | D2 ag-1 | D2 PAM-1 | D2 PAM-2 | D2 ag-2 | D2 antagonist
CC(C)C[C@@H](C(=O)NC1CCN(Cc2ccccc2)CC1)N1C(=O)N2CCc3c([nH]c4ccccc34)[C@@]2(C)C1=O | n | n | n | n | 31
Cc1cc(C)cc(NC(=O)[C@H](NC(=O)[C@@H]2Cc3ccccc3CN2)c2ccccc2)c1 | n | n | n | n | 40.1
COc1ccc(C(C(=O)NC2CCCCC2)N(C(=O)CCl)c2ccc(C)cc2)cc1 (stereo unspecified) | n | n | n | n | n
COc1ccc(Cl)cc1N(C(=O)c1ccco1)C(C(=O)NC1CCCC1)c1ccncc1 (stereo unspecified) | n | n | n | n | 39
Cc1cc(C)n2nc(-c3cccnc3)nc2n1 | n | n | n | n | n
COc1ccc2c(c1)c1c(c(=O)n(-c3cccc(Cl)c3)c(=O)n1CC(=O)N1CCCC1)n2C | n | x | n | x | x
O=C(CCCCCCN1C(=O)c2ccccc2C1=O)NC1CCCCC1 | n | n | n | n | 32
Cc1n[nH]c(=S)n1/N=C/c1ccc(OCc2ccc(Cl)cc2Cl)cc1 | n | n | n | n | 31.3
O=C(CCNS(=O)(=O)c1ccc2c(c1)CCN2C(=O)C1CC1)N1CCN(c2ccccc2F)CC1 | x | x | n | x | x
COc1ccc(N2CCN(CCCNC(=O)c3nnc(Cc4ccc(F)cc4)o3)CC2)cc1 | n | x | n | x | x
CC(=O)c1ccc(NC(=O)NCCc2c[nH]c3ccccc23)cc1 | n | x | n | x | x
Nc1c(C(O)(C(F)(F)F)C(F)(F)F)cc(C(O)(C(F)(F)F)C(F)(F)F)c2ccccc12 | n | 91 | n | u | n
O=C(COC(=O)c1cccnc1)Nc1cccc2ccccc12 | n | n | n | n | 32
Cc1ccc(S(=O)(=O)N(C)C)cc1NC(=O)CSc1nc2ccccc2[nH]1 | n | n | n | n | 31
Cc1ccc(S(=O)(=O)c2nnn3c2nc(NCCCN2CCCC2=O)c2ccccc23)cc1C | n | n | n | n | n
COc1ccccc1N1CCN(CC(O)COCCOc2ccc(Br)cc2)CC1 (stereo unspecified) | n | n | n | n | 78
O=C(CN1CCc2ccccc2C1)Nc1ccccc1Cl | 30.5 | n | n | n | 60.6
Cc1ccccc1NC(=O)NCCCN1CCN(c2ccccc2F)CC1 | x | x | n | x | x
COc1cc(C)c(/C=C(\C#N)C(=O)Nc2ccc(C)cc2)cc1C(C)C | n | n | n | n | 75
O=C(COC(=O)c1ccc(O)cc1)Nc1ccccc1[N+](=O)[O-] | n | n | n | n | 38.5
CCOc1ccc(CCNC(=O)CSCc2nc(-c3cccc(C)c3)oc2C)cc1OCC | n | x | n | x | x
CCO/C=C1\SC(=S)N(c2ccc(Cl)cc2)C1=O | n | n | n | n | n
C=CCNc1nc(Cl)nc(Nc2ccc(OC)cc2OC)n1 | n | n | n | n | n
O=C(Nc1cccc2nsnc12)c1ccc(-c2cccc(Cl)c2)o1 | n | 51.4 | n | n | n
COc1ccc(-c2cc(C3CCN(Cc4cccc(C(F)(F)F)c4)CC3)[nH]n2)cc1 | n | n | n | n | 59
CS(=O)(=O)c1ccc(C(=O)OC2CCOC2=O)cc1[N+](=O)[O-] (stereo unspecified) | n | n | n | n | n
Cc1ccc(C)c(OCC(O)CN2CCC(Cc3ccccc3)CC2)c1 (stereo unspecified) | n | n | n | n | 47

Screens deposited in PubChem by National Center for Advancing Translational Sciences (NCATS).
